Drawing on the supplement of paper PMC12067926, this text covers relative growth for 37 compounds.

The test system of one test is Oryzobacter 1 (Oryzobacter terrae). As to the kind of experiment: relative growth (AUC of 72 h growth curve relative to DMSO control, dAUC) (ratio); higher = more growth (less inhibition), active = hit call of the paper. The following applies: 20 µM. The gist of the method: (§1)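 Bacterial isolates from Icelandic stream sediments and Silwood Park soil, plus whole sediment communities, were grown to carrying capacity in Luria–Bertani medium, then diluted 1:100 into 96-well plates with each chemical at 20 µM (1% DMSO). A600 was read hourly for 72 h on a plate reader, with brief shaking before each read. Relative growth (dAUC) is the spline-integrated area under the growth curve, averaged over three biological replicates and divided by the mean of the DMSO controls.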
`CNC(=O)CSP(=S)(OC)OC`: the relative growth is 1.07 (inactive).
On the same count and under the same terms, the result for `N#CCNC(=O)c1cnccc1C(F)(F)F` reads 1.09 (inactive).
As for `COP(=O)(OC)OC=C(Cl)Cl`, the relative growth was 0.94 (inactive).
Consider `CCc1cc(C)cc(CC)c1-c1c(OC(=O)C(C)(C)C)n2n(c1=O)CCOCC2`, for which the relative growth was 1.01 (inactive).
Take `CCOc1ccc(C(C)(C)COCc2cccc(Oc3ccccc3)c2)cc1`: the relative growth was 1.05 (inactive).
With `COc1ncc(F)c2nc(S(=O)(=O)Nc3c(F)cccc3F)nn12`, the relative growth was 1 (inactive).
Take `O=[N+]([O-])c1cc(C(F)(F)F)c(Cl)c([N+](=O)[O-])c1Nc1ncc(C(F)(F)F)cc1Cl`: the relative growth was 0.00855 (active).
Still for that read-out and setting: the result for `COP(=S)(OC)Oc1ccc(SC)c(C)c1` reads 1.02 (inactive); that for `CCCCCCCCCCCCNC(=N)N`, 0.00315 (active); that for `CC(C)NC(=O)N1CC(=O)N(c2cc(Cl)cc(Cl)c2)C1=O`, 1.02 (inactive).
Still for that read-out and setting: then `CCCCOC(=O)[C@H](C)Oc1ccc(Oc2ccc(C#N)cc2F)cc1`, with 1.06 (inactive); and `CCc1cccc(C)c1N(C(=O)CCl)[C@@H](C)COC`, with 1.06 (inactive); and `CC(C1CC1)C(O)(Cn1cncn1)c1ccc(Cl)cc1` (centres undefined), with 0.982 (inactive).
Same read-out and setting: the result for `CC(COc1ccc(Oc2ccccc2)cc1)Oc1ccccn1` (centres undefined) reads 1.11 (inactive).
In the case of `CCNc1nc(Cl)nc(NC(C)C)n1`, the relative growth is 0.998 (inactive).
For the compound `N#C/N=C1\SCCN1Cc1ccc(Cl)nc1`, the relative growth was 1.02 (inactive).
Same read-out and setting: then `CCCC1COC(Cn2cncn2)(c2ccc(Cl)cc2Cl)O1` (centres undefined), with 1.1 (inactive); and `COc1cc(C)c(C(=O)c2c(OC)ccc(Br)c2C)c(OC)c1OC`, with 1.07 (inactive).
On the same count and under the same terms, the result for `C/C(=N\C#N)N(C)Cc1ccc(Cl)nc1` reads 1.07 (inactive).
Still for that read-out and setting: the result for `CCCCN(CCCC)SN(C)C(=O)Oc1cccc2c1OC(C)(C)C2` reads 1.2 (inactive).
With `N#Cc1c(Cl)c(Cl)c(Cl)c(C#N)c1Cl`, the relative growth is 0.632 (active).
Same read-out and setting: the result for `Cc1nc(N(C)C)nc(OC(=O)N(C)C)c1C` reads 0.936 (inactive); that for `CC(C)CC(C)c1sccc1NC(=O)c1cn(C)nc1C(F)(F)F` (centres undefined), 1.2; that for `Fc1ccc(Oc2ccnc3cc(Cl)cc(Cl)c23)cc1`, 1.01 (inactive).
As for `CC1(C)C(C=C(Cl)Cl)C1C(=O)OCc1cccc(Oc2ccccc2)c1` (centres undefined), the relative growth is 1.14 (inactive).
Still for that read-out and setting: then `Oc1ccccc1-c1ccccc1`, with 1.12 (inactive); and `CCC(C)c1ccccc1OC(=O)NC` (centres undefined), with 0.993 (inactive).
Still for that read-out and setting: the result for `CN/C(=N\[N+](=O)[O-])NCc1cnc(Cl)s1` reads 1.05 (inactive); that for `O=C(O)c1nc(Cl)ccc1Cl`, 0.889 (inactive).
`CC1(C)[C@H](/C=C(\Cl)C(F)(F)F)[C@@H]1C(=O)OC(C#N)c1cccc(Oc2ccccc2)c1` (some centres undefined): the relative growth was 1.11 (inactive).
Same read-out and setting: then `O=C(NC(=O)c1c(F)cccc1F)Nc1ccc(OC(F)(F)C(F)OC(F)(F)F)c(Cl)c1` (centres undefined), with 0.958 (inactive).
Turning to `O=C1C=C(N(Cc2ccc(Cl)nc2)CC(F)F)CO1`, the relative growth is 1.11 (inactive).
Take `O=C(O)COc1ccc(Cl)cc1Cl`: the relative growth is 0.964 (inactive).
As for `COc1ccc(C(=CC(=O)N2CCOCC2)c2ccc(Cl)cc2)cc1OC` (mixture of isomers), the relative growth was 1.12 (inactive).
Turning to `CCN(CC)c1nc(C)cc(OP(=S)(OC)OC)n1`, the relative growth was 1.06 (inactive).
Turning to `Oc1ccc(Cl)cc1Cc1cc(Cl)ccc1O`, the relative growth was 0.00429 (active).
Consider `N#CC(CCc1ccc(Cl)cc1)(Cn1cncn1)c1ccccc1` (centres undefined), for which the relative growth was 1.02 (inactive).

A further test concerns Paenibacillus 1 (Paenibacillus castaneae). The test is described as above. The note with it: 20 µM. The gist of the method: as §1
In the case of `CNC(=O)CSP(=S)(OC)OC`, the relative growth was 0.975 (inactive).
Still for that read-out and setting: the result for `N#CCNC(=O)c1cnccc1C(F)(F)F` reads 0.935 (inactive).
Same read-out and setting: the result for `COP(=O)(OC)OC=C(Cl)Cl` reads 0.984 (inactive).
On the same count and under the same terms, then `CCc1cc(C)cc(CC)c1-c1c(OC(=O)C(C)(C)C)n2n(c1=O)CCOCC2`, with 0.956 (inactive); and `CCOc1ccc(C(C)(C)COCc2cccc(Oc3ccccc3)c2)cc1`, with 0.942 (inactive); and `COc1ncc(F)c2nc(S(=O)(=O)Nc3c(F)cccc3F)nn12`, with 1.06 (inactive).
`O=[N+]([O-])c1cc(C(F)(F)F)c(Cl)c([N+](=O)[O-])c1Nc1ncc(C(F)(F)F)cc1Cl`: the relative growth is 0.00404 (active).
As to `COP(=S)(OC)Oc1ccc(SC)c(C)c1`, the relative growth was 1.02 (inactive).
The same measure, in the same setting: the result for `CCCCCCCCCCCCNC(=N)N` reads 0.893 (inactive).
Same read-out and setting: then `CC(C)NC(=O)N1CC(=O)N(c2cc(Cl)cc(Cl)c2)C1=O`, with 0.996 (inactive); and `CCCCOC(=O)[C@H](C)Oc1ccc(Oc2ccc(C#N)cc2F)cc1`, with 1.1 (inactive); and `CCc1cccc(C)c1N(C(=O)CCl)[C@@H](C)COC`, with 0.974 (inactive).
`CC(C1CC1)C(O)(Cn1cncn1)c1ccc(Cl)cc1` (centres undefined): the relative growth was 0.959 (inactive).
For `CC(COc1ccc(Oc2ccccc2)cc1)Oc1ccccn1` (centres undefined), the relative growth was 1.05 (inactive).
Consider `CCNc1nc(Cl)nc(NC(C)C)n1`, for which the relative growth is 1.01 (inactive).
Turning to `N#C/N=C1\SCCN1Cc1ccc(Cl)nc1`, the relative growth is 1.05 (inactive).
Turning to `CCCC1COC(Cn2cncn2)(c2ccc(Cl)cc2Cl)O1` (centres undefined), the relative growth is 0.935 (inactive).
`COc1cc(C)c(C(=O)c2c(OC)ccc(Br)c2C)c(OC)c1OC`: the relative growth is 0.965 (inactive).
On the same count and under the same terms, the result for `C/C(=N\C#N)N(C)Cc1ccc(Cl)nc1` reads 1.06 (inactive); that for `CCCCN(CCCC)SN(C)C(=O)Oc1cccc2c1OC(C)(C)C2`, 1.12 (inactive).
Regarding `N#Cc1c(Cl)c(Cl)c(Cl)c(C#N)c1Cl`, the relative growth was 0.0717 (active).
As to `Cc1nc(N(C)C)nc(OC(=O)N(C)C)c1C`, the relative growth was 0.942 (inactive).
Same read-out and setting: the result for `CC(C)CC(C)c1sccc1NC(=O)c1cn(C)nc1C(F)(F)F` (centres undefined) reads 0.906 (inactive); that for `Fc1ccc(Oc2ccnc3cc(Cl)cc(Cl)c23)cc1`, 0.927 (inactive).
In the case of `CC1(C)C(C=C(Cl)Cl)C1C(=O)OCc1cccc(Oc2ccccc2)c1` (centres undefined), the relative growth was 0.894 (inactive).
Consider `Oc1ccccc1-c1ccccc1`, for which the relative growth is 0.888 (inactive).
Consider `CCC(C)c1ccccc1OC(=O)NC` (centres undefined), for which the relative growth is 1 (inactive).
Still for that read-out and setting: then `CN/C(=N\[N+](=O)[O-])NCc1cnc(Cl)s1`, with 0.961 (inactive); and `O=C(O)c1nc(Cl)ccc1Cl`, with 0.973 (inactive); and `CC1(C)[C@H](/C=C(\Cl)C(F)(F)F)[C@@H]1C(=O)OC(C#N)c1cccc(Oc2ccccc2)c1` (some centres undefined), with 0.889 (inactive).
In the case of `O=C(NC(=O)c1c(F)cccc1F)Nc1ccc(OC(F)(F)C(F)OC(F)(F)F)c(Cl)c1` (centres undefined), the relative growth is 0.957 (inactive).
The same measure, in the same setting: then `O=C1C=C(N(Cc2ccc(Cl)nc2)CC(F)F)CO1`, with 0.899 (inactive); and `O=C(O)COc1ccc(Cl)cc1Cl`, with 1.01 (inactive).
Turning to `COc1ccc(C(=CC(=O)N2CCOCC2)c2ccc(Cl)cc2)cc1OC` (mixture of isomers), the relative growth is 0.961 (inactive).
For the compound `CCN(CC)c1nc(C)cc(OP(=S)(OC)OC)n1`, the relative growth is 1.02 (inactive).
On the same count and under the same terms, the result for `Oc1ccc(Cl)cc1Cc1cc(Cl)ccc1O` reads 0.00339 (active).
As to `N#CC(CCc1ccc(Cl)cc1)(Cn1cncn1)c1ccccc1` (centres undefined), the relative growth was 0.947 (inactive).
